# Data: ChEMBL document CHEMBL4513216, “Probing the Open Global Health Chemical Diversity Library for Multistage-Active Starting Points for Next-Generation Antimalarials” (ACS Infect Dis, 2020)
# Screen size: about 69,000 compounds; about 8,600 (12%) showed an effect of 50% or more. The sample as a whole holds a higher share of strong results than the screen did.
# Test system: Plasmodium berghei
# Test: Screen against P. berghei liver stage (PbLuc), transformed with Luciferase, at 10uM
# Format: functional, HepG2
# Conditions: tested at 10 uM
row,Structure (SMILES),INHIBITION [%]
1,CC(C)Oc1ccc(CC2=N[C@](C)(CO)CO2)cc1,16
2,CCN(Cc1ccc(Cl)c(Cl)c1)C(=O)CCn1cncn1,19.3
3,CC(C)C[C@@H](CO)n1cc(-c2cnc(-c3ccco3)nc2)nn1,-6.83
4,Cc1cccc(-c2nc(CN3CCc4cncnc4C3)no2)c1,-12.2
5,COC(=O)c1cccc(NS(=O)(=O)c2cnc(NC(C)=O)s2)c1,22.9
6,Cc1cc(C(=O)Nc2cnn(CC(=O)NC3CCCC3)c2)c(C)s1,12.4
7,Cc1n[nH]c(C2CN(Cc3nnc(C4CCC4)o3)CCO2)n1 (stereo not given),0.914
8,O=C(Cc1ccsc1)NCC1OCCc2cn(CC3CC3)nc21 (stereo not given),-46.6
9,Cn1cc(CN2C[C@@H]3CN(Cc4ccoc4)CCO[C@@H]3C2)cn1,7.11
10,COc1cccc(CN2C[C@@H]3CC[C@@](O)(c4ccccn4)[C@@H]3C2)c1OC,24.8
11,FC1(F)CCN(c2ccccc2)CC12CCN(c1ncccn1)C2 (stereo not given),-15.3
12,CCn1ncc(Nc2[nH]cnc3nncc2-3)c1C,31.2
13,CC(=O)N1CCOC2(CCCN(Cc3ccc(Cl)c(C(F)(F)F)c3)C2)C1 (stereo not given),30.3
14,O=C(CCn1cncn1)NC1CCc2nccn2C1 (stereo not given),-3.7
15,CN1CC(=O)N(c2cccc(F)c2)CC12CCN(S(=O)(=O)C1CC1)C2 (stereo not given),5.44
16,NC1CCC(n2cc(C(=O)N[C@H]3CCCc4ccccc43)nn2)CC1 (stereo not given in full),16.6
17,CC(C)c1cc(N[C@H](C(N)=O)C(C)C)n2nccc2n1,55.2
18,CN(C)c1cc(CNC(=O)CC2CCCCC2)ccn1,4.34
19,COc1ccc2c3c1CN(C(C)=O)CC3=CC(C)(C)CO2,52.5
20,CC(CO)NC(=O)c1ccc2[nH]/c(=N\S(C)(=O)=O)sc2c1 (stereo not given),4.93
21,Cc1cccn2c(=O)cc(OC(=O)c3ccccc3Cl)nc12,26.7
22,COc1ccccc1CNC(=O)C(C)n1cc2c(n1)c(C)nn2C (stereo not given),21.7

row,Structure (SMILES),INHIBITION [%]
1,Cc1nc(C)n(C2CCCN(C(=O)CCc3cn(C)nc3C)C2)n1 (stereo not given),21.5
2,CCOC(=O)c1sc2ccsc2c1CNC(=O)CCOC,61.6
3,O=C(NCc1ccco1)c1[nH]nc2c1CS(=O)(=O)CC2,48.2
4,Cc1ccc(N(C)S(=O)(=O)c2cc(C(=O)O)cs2)cc1,52.5
5,CCc1nc(CNCC2CCCN2c2cccnn2)cs1 (stereo not given),5.8
6,CSCC[C@H](N)C(=O)NCc1cc2n(n1)CCCN(C(=O)N(C)C)C2,3.19
7,CCCc1cc(NC(=O)c2ccc(Cl)c(N3CCNC3=O)c2)n[nH]1,-26.4
8,Cc1cnn(C2CCCN(C(=O)c3ccc(OCC4CC4)nc3)C2)c1 (stereo not given),13.483
9,O=C(CC(F)(F)F)N1C[C@H]2CCN[C@H]2C1,62.3
10,COc1cccc(N2CCC(CNc3cc(C)nc4ncnn34)C2)c1 (stereo not given),65.5
11,CC(NCC(F)(F)F)c1ccc(S(C)(=O)=O)c(F)c1 (stereo not given),-45.3
12,COc1ccc(-c2cc(C3CCCNC3)ccn2)cc1 (stereo not given),-3.02
13,CC(C)c1cc(C(=O)N2CCN(CC3CC3)[C@@H]3CS(=O)(=O)C[C@@H]32)on1,42.1
14,O=C1CCC2(CCN(Cc3nccs3)CC2)CN1CCCO,-47.8
15,O=C(C1CCCC1)N1CCC(C2CCN(Cc3ccc(Cl)cc3)C2)CC1 (stereo not given),67.3
16,Cn1ncc2c(NC3CCSC3)nc(-c3ccncc3)nc21 (stereo not given),61.6
17,CC(=O)c1cc(CN2CCCC23CCN(c2ccccn2)CC3)cs1,12.7
18,CCc1cc(CN(C)C(=O)CN2CC(c3ccccc3)CC2=O)on1 (stereo not given),9.91
19,O=C(CC1CCCCC1)N1CCC(c2ncc3c(n2)CCNC3)CC1,47.2
20,O=C(c1ccc2[nH]nnc2c1)N1CC[C@H](O)[C@]2(CCCO2)C1,1.62
21,CNC(=O)COc1ccc(CNCc2cc(F)ccc2F)cc1,-4.12
22,Cc1cccc(CN2CCC3(CC2)CC(c2cccnc2)C(=O)N3C)n1 (stereo not given),20.6

row,Structure (SMILES),INHIBITION [%]
1,c1csc(-c2nc(CN3CCOC(Cn4cncn4)C3)cs2)c1 (stereo not given),40.9
2,NC(=O)NC(=O)CNC1(c2ccc(Cl)cc2)CCC1,-24.2
3,Cc1cccc(-n2cc3[nH]c(=O)[nH]n3c2=O)c1,36.3
4,CN(C)c1nccc(C2CCCN(C(=O)CO)C2)n1 (stereo not given),23.2
5,CSc1ncc(C(=O)N2C[C@@H]3CC[C@H]2CN(Cc2ccccc2)C3)cn1,-9.76
6,COc1cc(CNC(=O)c2cc(S(C)(=O)=O)ccc2C)ccn1,1.51
7,Cc1ccc(CN2Cc3nnn(C)c3C(COCCN(C)C)C2)s1 (stereo not given),10
8,O=C(NC[C@H]1OC[C@@H]2CCN(C3CCOCC3)C[C@@H]21)c1ccncc1,36.2
9,Fc1cnc(N2CCO[C@H]3CN(CC4CCOC4)C[C@H]32)nc1 (stereo not given in full),43.1
10,CCCOC(=O)c1ccc(-c2ccc(/C=C3\C(=O)NC(=N)N3C)o2)cc1,-18
11,CCN1CCN(C(C)CNC(=O)Nc2nnc(C)s2)CC1 (stereo not given),34.6
12,Cn1cc(CN2C[C@H]3CCC[C@@H](CNc4nccn4C)[C@H]3C2)cn1,23.1
13,Cc1nc(C2CCN(Cc3ncc[nH]3)CC2)no1,20.8
14,Cc1ccc(CN2CCn3c(C(=O)N(C)C)cnc3C2)cc1,41.6
15,O=C(NCCO)c1coc(Cn2cnc3ccccc32)n1,52
16,CC(C)Cc1noc(CN2CCN(C(=O)c3cccc(F)c3)CC2)n1,-29.9
17,CSc1nnc(CNC(=O)Nc2ccccc2F)n1C,31.7
18,CCC(=O)NCc1cc(Br)c(OC)c(OC)c1,-4.74
19,O=C(C[C@@H]1COC[C@H]2CN(CC3CC3)C[C@@H]12)NCc1cccnc1,53.4
20,O=C(c1nn[nH]c1Nc1ccc(Cl)cc1)N1CCSCC1,11.8
21,CCn1nnc2c1C(COC)CN(C(=O)COc1ccccc1)C2 (stereo not given),-12.2
22,COc1cccc(C(=O)N2CCCCC2c2nccs2)c1OC (stereo not given),-7.35

row,Structure (SMILES),INHIBITION [%]
1,CN(C)c1ccccc1C(=O)N1CCCC(c2ccc(C(=O)O)cc2)C1 (stereo not given),18.6
2,Cc1noc(C(C)C)c1C(=O)NCc1cccnc1,34.7
3,CCS(=O)(=O)N1Cc2c(Cn3ccnc3)nn(C)c2C1,26.5
4,CC(C)(C)n1ncc2c1CCCC2NCc1cccc(C(N)=O)c1 (stereo not given),-8.4
5,O=C(Cc1cccs1)N1CCn2cc(Cn3cccn3)nc2C1,-2.72
6,O=C(NCC1CCCO1)N1CCN(Cc2ccc3c(c2)CCO3)CC1 (stereo not given),-21.5
7,O=C(Cn1ccc2ccccc21)NC[C@@H]1CCCN2CCCC[C@H]12,23.5
8,O=C(c1sccc1-n1cnnn1)N1CCC2(CCCCC2)CC1,28.1
9,CCCn1nnc(NCc2ccccc2OCc2ccc(Cl)cc2)n1,-36.8
10,CC(=O)N1CCN(C(=O)Nc2ccccc2Cl)[C@H]2CS(=O)(=O)C[C@H]21,72
11,COCCCNC1CCCN(c2ccc(C)nn2)C1 (stereo not given),-28.7
12,Cc1ccc(S(=O)(=O)NC[C@H]2OC[C@@H](NCc3cccnc3)[C@@H]2O)cc1,57
13,COCCN1CCc2c(CNC(=O)c3nccn3C)cncc2C1,43.9
14,COC(=O)c1ccc(N(C)C2CCC2)nn1,50.1
15,CN1CCC(n2nc(Cc3cccc(Cl)c3)nc2Cn2cnnn2)CC1,15.7
16,CN(Cc1ccncc1)C1COC2(CCN(Cc3nccn3C)CC2)C1 (stereo not given),73
17,NC(=O)COc1ccc(CNCc2cc(F)cc(F)c2)cc1,-28
18,CC(C)c1cc(N2CCSCC2)n2nccc2n1,-6.03
19,Cc1nccn1-c1cncc(C2CCCN2Cc2cccnc2)n1 (stereo not given),-22.6
20,Cc1ccc2c(c1)C(=O)NCC1(CCN(C(=O)c3csc(C)c3)CC1)O2,-28.6
21,CN(Cc1cccnc1)C(=O)NC1CCN(Cc2ccccn2)CC1,16.8
22,Cc1cnc(NCCCN2CCc3ccccc32)nc1,-15.4

row,Structure (SMILES),INHIBITION [%]
1,CN(C)c1cccc(C2CCN(c3ncccn3)CC2)n1,48
2,O=C(O)c1ccccc1-c1ccc(CN2CCC(CO)C2)cn1 (stereo not given),33.2
3,Cn1cccc1C(=O)NCc1cnc2n1CCN(CC1CCOCC1)C2,20.4
4,CC(C(N)=O)N1CCc2onc(-c3cccc(F)c3)c2C1 (stereo not given),18.2
5,Cn1cccc1C(=O)NCc1cn2c(n1)CN(CC1CCOC1)CC2 (stereo not given),58.4
6,COc1ccc(-n2cc3[nH][nH]c(=O)n3c2=O)cc1,-3
7,CN1CC[C@H](N(Cc2ccccc2)CC2CC2)C[C@H](O)C1,23.7
8,Cc1nc(C)n(C2CCCN(C(=O)Cc3csc(C(C)C)n3)C2)n1 (stereo not given),26.4
9,O=C(C1CCOCC1)N1CCc2ncnc(-c3ccccc3)c2CC1,-28.8
10,O=C(Nc1cccs1)NC(CCCO)c1ccccc1 (stereo not given),24.3
11,CS(=O)(=O)CCN(CCc1cccc(F)c1)C1CC1,30.9
12,CCCN1CCc2nc(SCc3ccc(F)cc3)[nH]c(=O)c2C1,20
13,O=C(CCC1CCCC1)N1CCC(c2ncc3c(n2)CCNC3)CC1,73.4
14,COc1ccc(CC(=O)NC2(C#N)CCOCC2)c(Cl)c1,-8.4
15,Cc1noc(NC(=O)c2ccc(OC(F)(F)F)cc2)n1,87.6
16,Cn1cc(Cl)cc1C(=O)N1CCN(Cc2cccs2)CC1,-13.575
17,CCN(CC)CCCNc1nccc(-c2cn(C)nc2C)n1,43.9
18,CCOc1cc(C)nc(N2CCN(C(=O)C(C)NC(C)=O)CC2)n1 (stereo not given),60.5
19,Oc1cccc(CN2CCN(c3nccc(CCC(F)(F)F)n3)CC2)c1,74.7
20,COCC(C)NC(=O)c1sccc1-n1cnnn1 (stereo not given),36.5
21,Cc1noc(C)c1CN1C[C@@H]2COC[C@@H](C(=O)N3CCCO3)[C@@H]2C1,57.9
22,O=C(c1ccncc1)N1C[C@H]2CC[C@@H](C1)N(C(=O)C1CCCC1)C2,-3.48
